One assay concerns NEK7. The note with it: n = 1.
In the next assay the test system is NEK9. The settings on record: n = 1.
A further assay relates to T1, NIK.
T1 construct: gene MAP3K14
The settings on record: n = 1.

In another assay the test system is T2, NIM1.
T2 construct: gene MGC42105
The settings on record: n = 1.

A further assay has as its system NLK. The note with it: n = 1.
In the next assay the test system is T3, OSR1.
T3 construct: gene OXSR1
The settings on record: n = 1.

A further assay has as its system PAK1. The note with it: n = 1.
In another assay the test system is PAK2. The note with it: n = 1.
The next assay deals with PAK3. The note with it: n = 1.
A further assay deals with PAK4. The note with it: concentration: 1 μM, replicates: in singlicate; n = 1.
Setting [1] is: concentration: 1 μM, replicates: in singlicate.
[2] abbreviates: concentration: 1 μM,replicates: in singlicate, 1 µM.

Several values for one entry are separate records, joined by “and”; a condition that tells them apart may be missing. Equal values may be shown once. Read-outs that look alike come from different tables or passages of the source.
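Further: KINOMEscan kinase panel screen.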

Consider `COc1cccc(-c2cc(-c3c[nH]nc3-c3ccccn3)ccn2)c1` [GW680338], for which the “%Inh” value with NEK7 (setting [1]) is listed as 0%; in the assay with NEK9 (setting [1]), 1%; with NIK (setting [1]) it was 19%; with NIM1 (setting [1]), 21%; with NLK (setting [1]) it was 6%; with OSR1 (setting [1]), 0%. In addition, the “%Inh” value in the assay with PAK1 (setting [1]) came to 0%; in the assay on PAK2 (setting [1]), 0%; with PAK3 (setting [1]), 9%; with PAK4 it was 9%.
Take `CC(=O)Nc1nc2cnc(Nc3cc(NC(=O)c4cccc(CCC#N)c4)ccc3C)nc2s1`: the “%Inh” value was determined as 6% in the assay on NEK7 (setting [1]); 0% with NEK9 (setting [1]); 0% in the assay with NIK (setting [1]); 0% in the assay on NIM1 (setting [1]); 0% in the assay on NLK (setting [1]); 0% with OSR1 (setting [1]). In addition, the “%Inh” value in the assay on PAK1 (setting [1]) is on record as 0%; in the assay on PAK2 (setting [1]), 0%; with PAK3 (setting [1]), 7%; in the assay with PAK4, 5%.
Take `Cc1cc(N2Cc3ccccc3C2)nc(Nc2ccc(S(=O)(=O)N3CCOCC3)cc2)n1.Cl` [GSK1669917]: the “%Inh” value was determined as 0% with NEK7 (setting [1]); 0% in the assay on NEK9 (setting [1]); 0% in the assay with NIK (setting [1]); 6% with NIM1 (setting [1]); 7% in the assay on NLK (setting [1]); 0% in the assay with OSR1 (setting [1]). Also, the “%Inh” value in the assay on PAK1 (setting [1]) amounted to 8%; with PAK2 (setting [1]), 3%; in the assay with PAK3 (setting [1]) it was 0%; in the assay with PAK4 it was 0%.
For the molecule `CN1C(=O)C(Nc2ccc(Cl)c(C(=O)O)c2)=C(c2ccc(Cl)cc2)C1=O` [SB-404290], the “%Inh” value came to 15% in the assay with NEK7 (setting [1]); 10% in the assay with NEK9 (setting [1]); 0% with NIK (setting [1]); 9% with NIM1 (setting [1]); 17% in the assay with NLK (setting [1]); 13% in the assay on OSR1 (setting [1]). Moreover, the “%Inh” value in the assay on PAK1 (setting [1]) turned out to be 0%; in the assay with PAK2 (setting [1]) it was 18%; with PAK3 (setting [1]), 22%; in the assay with PAK4, 0%.
For `CSc1nn2c(=O)cc(N3CCOCC3)nc2n1Cc1cccc(C(F)(F)F)c1C` [GSK2363608], the “%Inh” value with NEK7 (setting [2]) is 3% and 0%; in the assay with NEK9 (setting [2]) it was 22% and 2%; with NIK (setting [2]), 0% and 6%; in the assay on NIM1 (setting [2]) it was 2% and 12%; with NLK (setting [2]), 2% and 37%; in the assay with OSR1 (setting [2]) it was 15% and 7%. The “%Inh” value with PAK1 (setting [2]) was 0% and 38%; with PAK2 (setting [2]), 0% and 37%; with PAK3 (setting [2]), 8% and 0%; in the assay with PAK4, 0%.
As to `Cc1cccc(-c2nc(-c3ccc(S(C)(=O)=O)cc3)sc2-c2ccnc(NCCc3ccccc3)c2)c1`, the “%Inh” value in the assay with NEK7 (setting [1]) was 0%; with NEK9 (setting [1]), 0%; in the assay with NIK (setting [1]), 0%; with NIM1 (setting [1]) it was 0%; in the assay with NLK (setting [1]) it was 11%; in the assay on OSR1 (setting [1]), 0%. Further, the “%Inh” value in the assay on PAK1 (setting [1]) stood at 18%; with PAK2 (setting [1]), 20%; with PAK3 (setting [1]), 0%; with PAK4, 1%.
As for `CCn1c(-c2ccccn2)nc2cnccc21` [SB-736398], the “%Inh” value in the assay on NEK7 (setting [1]) is recorded as 0%; in the assay with NEK9 (setting [1]), 0%; with NIK (setting [1]), 24%; in the assay on NIM1 (setting [1]), 34%; with NLK (setting [1]), 0%; in the assay with OSR1 (setting [1]), 0%. For the same molecule, the “%Inh” value in the assay with PAK1 (setting [1]) stood at 22%; with PAK2 (setting [1]) it was 24%; with PAK3 (setting [1]), 31%; in the assay on PAK4, 0%.
As for `COc1ccc(Nc2nccc(NCCNC(=O)Nc3ccccc3F)n2)cc1` [GSK1379901], the “%Inh” value is on record as 0% with NEK7 (setting [1]); 0% in the assay on NEK9 (setting [1]); 9% with NIK (setting [1]); 9% in the assay with NIM1 (setting [1]); 7% in the assay on NLK (setting [1]); 8% in the assay with OSR1 (setting [1]). In addition, the “%Inh” value with PAK1 (setting [1]), in the assay with PAK2 (setting [1]), in the assay with PAK3 (setting [1]) and in the assay on PAK4 was 0% throughout.
Regarding `Cc1cccc(-c2cc(Nc3ccncc3)c3ccccc3n2)n1` [GSK223675], the “%Inh” value is recorded as 0% in the assay with NEK7 (setting [1]); 8% in the assay with NEK9 (setting [1]); 14% in the assay with NIK (setting [1]); 0% in the assay on NIM1 (setting [1]); 10% with NLK (setting [1]); 6% in the assay with OSR1 (setting [1]). Further, the “%Inh” value stood at 6% with PAK1 (setting [1]), 2% in the assay on PAK2 (setting [1]), 0% in the assay with PAK3 (setting [1]) and 0% with PAK4.
Turning to `COc1ccc(C2=C(Nc3cccc(C(=O)O)c3)C(=O)NC2=O)cc1` [SB-390765], the “%Inh” value is recorded as 28% in the assay on NEK7 (setting [1]); 2% in the assay with NEK9 (setting [1]); 10% in the assay with NIK (setting [1]); 45% with NIM1 (setting [1]); 1% in the assay on NLK (setting [1]); 22% with OSR1 (setting [1]). For the same molecule, the “%Inh” value stood at 0% in the assay with PAK1 (setting [1]), 27% with PAK2 (setting [1]), 0% with PAK3 (setting [1]) and 0% with PAK4.
As for `Fc1cc(Cl)ccc1Nc1ccnc2cc(I)ccc12` [GW551191], the “%Inh” value with NEK7 (setting [1]) is recorded as 0%; in the assay with NEK9 (setting [1]) it was 5%; in the assay with NIK (setting [1]), 7%; in the assay on NIM1 (setting [1]), 19%; in the assay with NLK (setting [1]), 59%; with OSR1 (setting [1]), 6%. In addition, the “%Inh” value was determined as 18% with PAK1 (setting [1]), 9% in the assay on PAK2 (setting [1]), 14% in the assay with PAK3 (setting [1]) and 0% in the assay on PAK4.
As for `O=C1NC(=O)C(N2CCc3ccccc32)=C1c1ccccc1Cl` [SB-373598], the “%Inh” value is on record as 0% with NEK7 (setting [1]); 13% in the assay with NEK9 (setting [1]); 0% in the assay with NIK (setting [1]); 16% with NIM1 (setting [1]); 2% in the assay on NLK (setting [1]); 63% with OSR1 (setting [1]). The “%Inh” value worked out at 10% with PAK1 (setting [1]), 10% with PAK2 (setting [1]), 100% in the assay with PAK3 (setting [1]) and 0% in the assay with PAK4.
`CCn1c(-c2cccnc2O)nc2cnccc21` [SB-736715]: the “%Inh” value turned out to be 0% in the assay with NEK7 (setting [1]); 0% in the assay with NEK9 (setting [1]); 27% with NIK (setting [1]); 0% with NIM1 (setting [1]); 0% in the assay on NLK (setting [1]); 0% with OSR1 (setting [1]). Also, the “%Inh” value in the assay with PAK1 (setting [1]) was 0%; in the assay with PAK2 (setting [1]), 0%; with PAK3 (setting [1]), 0%; with PAK4, 32%.
Consider `Cl.O=C(Nc1cccc(-c2nn3ncccc3c2-c2ccnc(Nc3cccnc3)n2)c1)c1c(F)cccc1F` [GSK312879], for which the “%Inh” value is recorded as 7% in the assay with NEK7 (setting [1]); 0% with NEK9 (setting [1]); 24% in the assay on NIK (setting [1]); 11% with NIM1 (setting [1]); 15% in the assay with NLK (setting [1]); 23% with OSR1 (setting [1]). For the same molecule, the “%Inh” value amounted to 15% with PAK1 (setting [1]), 19% in the assay on PAK2 (setting [1]), 9% in the assay on PAK3 (setting [1]) and 0% with PAK4.
Consider `Cc1ccc(NC(=O)Nc2cc(C(C)(C)C)nn2-c2ccccc2)cc1` [GSK1014915], for which the “%Inh” value in the assay on NEK7 (setting [1]) is reported as 6%; with NEK9 (setting [1]), 0%; with NIK (setting [1]), 35%; in the assay with NIM1 (setting [1]) it was 3%; with NLK (setting [1]) it was 14%; with OSR1 (setting [1]), 0%. Also, the “%Inh” value is recorded as 0% with PAK1 (setting [1]), 2% in the assay on PAK2 (setting [1]), 76% in the assay with PAK3 (setting [1]) and 0% with PAK4.
Turning to `COc1cc(Nc2nccc(N3CCC(NC(=O)Nc4cc(C)ccc4C)C3)n2)cc(OC)c1OC` (stereo not shown) [GSK1379762], the “%Inh” value is 54% with NEK7 (setting [1]); 32% with NEK9 (setting [1]); 32% with NIK (setting [1]); 27% in the assay on NIM1 (setting [1]); 0% in the assay on NLK (setting [1]); 9% in the assay on OSR1 (setting [1]). Moreover, the “%Inh” value with PAK1 (setting [1]) is reported as 11%; in the assay on PAK2 (setting [1]) it was 4%; in the assay on PAK3 (setting [1]), 29%; in the assay on PAK4 it was 0%.
For the molecule `O=S(=O)(c1ccc(-c2ccnc3[nH]ccc23)cc1)N1CCCC1` [GSK846226], the “%Inh” value with NEK7 (setting [1]) came to 20%; in the assay on NEK9 (setting [1]) it was 28%; with NIK (setting [1]) it was 12%; in the assay on NIM1 (setting [1]), 0%; with NLK (setting [1]), 14%; with OSR1 (setting [1]) it was 4%. For the same molecule, the “%Inh” value in the assay on PAK1 (setting [1]) is given as 0%; in the assay on PAK2 (setting [1]) it was 0%; in the assay on PAK3 (setting [1]), 12%; with PAK4, 0%.
`Cl.c1ccc(-c2n[nH]cc2-c2ccnc(-c3ccc(CN4CCOCC4)cc3)c2)nc1` [GW776245]: the “%Inh” value with NEK7 (setting [1]), in the assay on NEK9 (setting [1]), in the assay on NIK (setting [1]), in the assay on NIM1 (setting [1]), in the assay with NLK (setting [1]) and in the assay with OSR1 (setting [1]) was 0% each time. For the same molecule, the “%Inh” value in the assay on PAK1 (setting [1]) is on record as 6%; with PAK2 (setting [1]) it was 14%; in the assay on PAK3 (setting [1]), 10%; with PAK4 it was 16%.
`COc1ccccc1CNC(=O)c1cc(C(=O)c2ccccc2C)c[nH]1` [GSK364507]: the “%Inh” value with NEK7 (setting [1]) turned out to be 6%; in the assay with NEK9 (setting [1]) it was 15%; with NIK (setting [1]), 12%; with NIM1 (setting [1]) it was 16%; with NLK (setting [1]), 40%; in the assay with OSR1 (setting [1]) it was 8%. Moreover, the “%Inh” value was found to be 6% in the assay with PAK1 (setting [1]), 1% in the assay with PAK2 (setting [1]), 0% in the assay with PAK3 (setting [1]) and 0% in the assay on PAK4.

(Values after paper PMC5540273 (PLoS ONE, 2017).)
